This note sets out measurements from the supplement of paper PMC6518042.

Structures are written as SMILES. Values without a mark were called inactive.

The first assay relates to Pectobacterium parmentieri SCC3193. Put plainly: DuctApe activity index (growth/respiration on compound as sole nutrient source, blank-subtracted) (activity index (0-3)); higher = stronger utilization of the compound, active = 3 or more. Conditions: nutrient role (plate category): carbon. The protocol:
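Biolog Phenotype Microarray plates PM1, PM2A (carbon), PM3 (nitrogen) and PM4 (phosphorus/sulfur) inoculated with P. parmentieri SCC3193 in M9-C minimal salts medium with Biolog dye A, and read in the OmniLog for 46 h. Each well was tested in triplicate and the experiment was run twice. DuctApe computed a blank-subtracted activity index (AV, 0-3) from the mean curves; growth is positive at AV >= 3 and negative at AV <= 2.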
Regarding `OC[C@H]1O[C@H](OC[C@H]2O[C@H](O[C@]3(CO)O[C@H](CO)[C@@H](O)[C@@H]3O)[C@H](O)[C@@H](O)[C@@H]2O)[C@H](O)[C@@H](O)[C@H]1O` [D-Raffinose], the DuctApe activity index is 3 (active).

As for `OCC1OC(O)(CO)C(O)C1O` [D-Fructose], the DuctApe activity index was 3 (active).

On to `OC[C@@H](O)[C@@H](O[C@@H]1O[C@H](CO)[C@H](O)[C@H](O)[C@H]1O)[C@H](O)[C@@H](O)CO` [D-Lactitol], for which the DuctApe activity index was 0.

For the compound `Nc1ncnc2c1ncn2[C@H]1C[C@H](O)[C@@H](CO)O1` [2`-Deoxyadenosine], the DuctApe activity index was 1.

On to `C[C@H](O)C(=O)O` [L-Lactic acid], for which the DuctApe activity index is 2.

As for `C[C@@H](O)[C@H](O)[C@H](O)[C@@H](O)C=O` [D-Fucose], the DuctApe activity index is 0.

Take `O=C(O)C[C@H](O)C(=O)O` [L-Malic acid]: the DuctApe activity index is 3 (active).

Turning to `CO[C@@H]1O[C@H](CO)[C@H](O)[C@H](O)[C@H]1O` [b-Methyl-D-Galactoside], the DuctApe activity index was 2.

With `O=C(O)[C@@H](O)[C@@H](O)[C@H](O)[C@@H](O)C(=O)O` [D-Saccharic acid], the DuctApe activity index was 3 (active).

For `O=C(O)CCCCCCCCC(=O)O` [Sebacic acid], the DuctApe activity index was 0.

With `O=C(O)C[C@@H](O)C(=O)O` [D-Malic acid], the DuctApe activity index is 0.

In the case of `C[C@H](O)[C@@H](N)C(=O)O` [D-Threonine], the DuctApe activity index is 0.

Regarding `CC[C@H](O)C(=O)O` [a-Hydroxybutyric acid], the DuctApe activity index is 0.

In the case of `COC(=O)C(C)=O` [Methylpyruvate], the DuctApe activity index is 3 (active).

Take `O=C[C@H](O)[C@H](O)[C@@H](O)CO` [L-Lyxose]: the DuctApe activity index was 0.

In the case of `C/C=C/C=C/C(=O)O` [Sorbic acid], the DuctApe activity index was 0.

With `OCC(O)C(O)C(O)CO` (configuration not stated) [Adonitol], the DuctApe activity index is 1.

As for `OC[C@@H](O)[C@@H](O)[C@H](O)[C@@H](O)CO` [D-Sorbitol], the DuctApe activity index was 0.

With `OC[C@H]1O[C@H](OC[C@H]2OC(O)[C@H](O)[C@@H](O)[C@@H]2O)[C@H](O)[C@@H](O)[C@H]1O` (stereo partly drawn) [D-Melibiose], the DuctApe activity index is 3 (active).

Turning to `COC(=O)[C@@H](C)O` [D-Lactic acid Methyl Ester], the DuctApe activity index is 1.

The same assay, now with this note: nutrient role (plate category): nitrogen.
Turning to `NCCc1c[nH]cn1` [Histamine], the DuctApe activity index is 0.

As for `CCCCCN` [N-Amylamine], the DuctApe activity index was 0.

As to `Cc1c[nH]c(=O)[nH]c1=O` [Thymine], the DuctApe activity index was 0.

Turning to `O=NO` [Nitrite], the DuctApe activity index is 0.

In the case of `CC(C)[C@@H](N)C(=O)O` [D-Valine], the DuctApe activity index is 0.

In the case of `Nc1nc2[nH]cnc2c(=O)[nH]1` [Guanine], the DuctApe activity index was 0.

In the case of `NC(=O)NC1NC(=O)NC1=O` (configuration not stated) [Allantoin], the DuctApe activity index is 0.

The assay is the same for the next values; noted with them: nutrient role (plate category): phosphate & sulphur.
On to `CS(=O)(=O)O` [Methane Sulfonic acid], for which the DuctApe activity index is 0.

Consider `NCCOP(=O)(O)O` [O-Phosphoryl-Ethanolamine], for which the DuctApe activity index is 1.

Consider `O=P(O)(O)OC[C@H]1OC(O)[C@@H](O)[C@@H](O)[C@@H]1O` (stereo partly drawn) [D-Mannose-6-Phosphate], for which the DuctApe activity index is 1.

For `N[C@@H](Cc1ccc(OP(=O)(O)O)cc1)C(=O)O` [O-Phospho-L-Tyrosine], the DuctApe activity index was 2.

With `Nc1nc2c(ncn2[C@@H]2O[C@H](CO)[C@@H](O)[C@H]2OP(=O)(O)O)c(=O)[nH]1` [Guanosine 2`-Monophosphate], the DuctApe activity index is 2.

`O=C(O)CP(=O)(O)O` [Phosphono Acetic acid]: the DuctApe activity index is 0.

Regarding `O=P(O)(O)O` [Phosphate], the DuctApe activity index was 1.

On to `NCCS(=O)O` [Hypotaurine], for which the DuctApe activity index was 1.

As for `Cc1cn([C@H]2C[C@H](O)[C@@H](COP(=O)(O)O)O2)c(=O)[nH]c1=O` [Thymidine 5`-Monophosphate], the DuctApe activity index is 2.

Consider `O=S(O)(O)=S` [Thiosulfate], for which the DuctApe activity index is 0.
